KKLEB tox: reduces viability of KKLEB cystic fibrosis airway cells; AID 602141; KKLEB CF airway cells viability, ATPlite luminescence, overnight; active compounds read low; cells stimulated with P. aeruginosa culture filtrate; activity change (cytotoxicity), % at 5 µM; 360,000 compounds, 0.36% hits;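 active means corrected activity change at or below -50% at 5 µM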
PAX8 inh HTS: lowers PAX8-driven luciferase in RMG-I cells. RMG-I TPO-luciferase reporter, SteadyGlo, 24 h. 360,000 compounds, 1.2% hits. inhibition, % at 12.6 µM. AID 652154;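 active means mean replicate inhibition at least 60% with every replicate also reaching 60%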;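 further: luciferase light reporting Pax8 driven TPO promoter activity; plate controls were median of neutral control wells for no effect and mitoxantrone controls for full effect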
LGR2 antag: Drosophila LGR2 receptor signaling inhibition | 380,000 compounds, 0.35% hits | HEK293 LGR2, CRE-luciferase, bursicon-stimulated, 4 h | inhibition, % at 9.99 µM;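 active means drop in luminescence signal, shown as inhibition above about 50% in the replicate tests, limit read from the data, passing the limit was not always enough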;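 further: agonist challenge used bursicon conditioned medium at about half maximal strength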
Shn3 inh set2: Schnurri-3 reporter inhibition in Clone20 osteoblasts. 360,000 compounds, 0.52% hits. inhibition, % at 12.5 µM. Clone20 osteoblast Shn3 3'UTR firefly luciferase, 24 h. AID 588674;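 active means mean inhibition of at least 75% with every replicate also reaching 75%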;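 further: 0% = median of neutral control wells and 100% = pilot-screen positive control compound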
EWS-Fli block: blocks EWS/Fli oncoprotein-driven transcription. A673 NR0B1-luciferase reporter, viability-normalised. inhibition, % at 12.6 µM. 350,000 compounds, 0.67% hits. AID 651661;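 active means mean inhibition of at least 50% after viability correction, with every replicate also passing that limit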;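 further: firefly luciferase signal divided by Alamar Blue viability fluorescence both relative to DMSO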
CF NFkB inh: inhibitors of cystic fibrosis induced NF-kB; KKLEB NF-kB-GFP reporter, PAF-induced, GFP fluorescence overnight; inhibition, % at 5 µM; AID 588850; 360,000 compounds, 0.86% hits;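 active means at least 50% inhibition at 5 µM, scaled per plate between neutral and stimulator controls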;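 further: PAF is a Pseudomonas aeruginosa culture filtrate used as stimulus; plate controls were PAF-stimulated DMSO wells for no effect and unstimulated DMSO wells for full effect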
* hit, by the source's call; ? = inconclusive; nt = no result given. In the library only some 2% were active in any assay of this set; here they are far more common.

SMILES	KKLEB tox	PAX8 inh HTS	LGR2 antag	Shn3 inh set2	EWS-Fli block	CF NFkB inh
CC(C)CC#Cc1ccc2c(c1)O[C@@H](CN(C)C(=O)c1cccnc1)[C@@H](C)CN([C@H](C)CO)S2(=O)=O	nt	nt	-5.9	nt	6.9	nt
COc1ccc2c3c(n(C)c2c1)[C@H](CO)NCC31CCN(Cc2ccccc2Cl)CC1	nt	nt	10.8	nt	7.2	nt
Cc1cc(NC(=O)CCCS(=O)(=O)c2nc(-c3cccs3)cc(C(F)(F)F)n2)no1	-53.1*	106.1*	23.6	94.8*	nt	89.9*
CN1C(=O)c2cc(NC(=O)C3CCC3)ccc2OC[C@@H]2O[C@@H](CC(=O)NCc3ccccc3F)CC[C@H]21	nt	-23.3	1.1	nt	-7.0	nt
COc1ccccc1-n1c(-c2ccccc2)c[nH]c1=S	9.9	0.1	-10.7	0.8	0.1	-9.9
O=C(NCc1ccccc1)[C@]1(Cc2ccccc2)N=C(c2ccc(OCCCO)cc2)O[C@@H]1c1ccccc1	nt	93.9*	nt	nt	29.8	nt
COc1ccc(Cl)cc1NC(=O)CN(C)CC(=O)Nc1ccccc1N1CCOCC1	1.5	42.1	-1.5	2.7	62.1*	9.4
CCC(=O)NC(c1cccs1)c1cc(Cl)c2cccnc2c1O (stereo unspecified)	7.0	58.5	11.8	72.8	23.5	-0.6
Cc1noc(C)c1NC(=O)Nc1ccc2c(c1)C(=O)N([C@@H](C)CO)C[C@H](C)[C@H](CN(C)S(=O)(=O)c1ccccc1)O2	nt	nt	10.7	nt	-6.5	nt
Cc1noc(C)c1S(=O)(=O)Nc1ccc2c(c1)C(=O)N([C@@H](C)CO)C[C@@H](C)[C@H](CN(C)C(=O)CCCN(C)C)OCCCC[C@@H](C)O2	nt	13.3	3.8	nt	-10.2	nt
CCn1c(/C=C/c2c(C)n(CC)c3ccccc23)nc2ccccc2c1=O	-25.2	72.5*	nt	0.2	-15.2	31.1
O=S(=O)(c1ccccc1F)N1CC[C@@H]2[C@H](CO)Nc3ccc(-c4ccccc4)cc3[C@@H]21	nt	6.0	23.8	nt	-7.2	nt
Cc1ccccc1S(=O)(=O)N1CC[C@@H]2[C@H](CO)Nc3ccc(-c4cccc(F)c4)cc3[C@@H]21	nt	114.0*	-9.5	nt	5.0	nt
Cc1cccc(NC(=O)C2CCN(S(=O)(=O)c3c(C)noc3/C=C/c3ccco3)CC2)n1	12.6	62.3*	9.7	29.0	nt	1.8
O=C(c1ccc(NS(=O)(=O)/C=C/c2ccccc2)cc1)N1CCCCC1	-69.3*	13.8	18.9	2.1	33.0	56.0*
COc1ccc(CNC(=O)C[C@H]2C=C[C@@H](NC(=O)CN(C)C)[C@H](CO)O2)cc1	nt	-19.5	-10.0	nt	10.2	nt
C[C@@H]1CN([C@@H](C)CO)C(=O)c2cc(NC(=O)Nc3ccc(C(F)(F)F)cc3)ccc2O[C@@H](C)CCCCO[C@@H]1CN(C)Cc1ccncc1	nt	83.5*	40.3	nt	3.1	nt
Cc1ccc(S(=O)(=O)N2CC[C@@H]3[C@H]2c2cc(-c4ccc(C#N)cc4)ccc2N[C@@H]3CO)cc1	nt	10.2	-8.5	nt	1.6	nt
COc1ccc(Cc2c(-c3ccc(C)cc3)nc3c(C)cc(Br)cn23)c(C)c1	0.4	22.2	2.1	-7.4	-9.2	25.4
Cc1cc(C)c(S(=O)(=O)/N=C2\C=C(Nc3ccc(C(=O)O)cc3)C(=O)c3ccccc32)c(C)c1	-63.3*	?	2.6	74.4	-36.7	91.1*
C[C@H]1CN([C@@H](C)CO)C(=O)c2c(c3ccccc3n2C)-c2ccccc2CO[C@H]1CN(C)Cc1ccc(Oc2ccccc2)cc1	nt	-15.6	14.6	nt	10.8	nt
Cc1[nH]c(=S)[nH]c(=O)c1CCOc1ccccc1	-2.1	nt	nt	2.2	nt	-5.0
CCC(=O)Nc1ccc2c(c1)C(=O)N(C)C[C@@H](OC)[C@@H](C)CN(C(=O)CN1CCOCC1)[C@H](C)CO2	nt	nt	-2.5	nt	0.4	nt
O=C(C1CCC1)N1CC(=O)N2[C@H](CO)[C@H](c3ccc(C#CCc4ccccc4)cc3)[C@H]2C1	nt	82.6*	23.6	nt	-5.4	nt
COc1cc(OC)nc(-n2ncc(Br)c(Br)c2=O)n1	-94.0*	108.0*	103.4*	96.7*	48.1	91.3*
SMILES	KKLEB tox	PAX8 inh HTS	LGR2 antag	Shn3 inh set2	EWS-Fli block	CF NFkB inh
O=C(Nc1ccc(Br)c(C(F)(F)F)c1)c1ccc(C(F)(F)F)cc1	-69.3*	4.4	7.6	-13.3	-23.0	64.6*
COc1ccc2c3c(n(C)c2c1)[C@H](CO)N(C)CC31CN(S(C)(=O)=O)C1	nt	nt	-21.3	nt	-11.7	nt
C[C@@H]1CCCCO[C@H](CN(C)CC2CCCCC2)[C@H](C)CN([C@@H](C)CO)C(=O)c2cc(NC(=O)Nc3ccccc3)ccc2O1	nt	78.4*	4.9	nt	18.7	nt
CC(C)NC(=O)NCC[C@@H]1CC[C@@H](NC(=O)CCN2CCCCC2)[C@@H](CO)O1	nt	nt	9.7	nt	nt	nt
CCN(C[C@H]1N[C@@](CC)(C(=O)OC)[C@H]2C(=O)N(Cc3ccccc3)C(=O)[C@@H]12)C(=O)c1ccc(C(C)(C)C)cc1	-58.5*	81.7*	4.2	18.0	14.2	85.4*
Cc1cc(NC(c2ccc(Cl)cc2)c2ccc3cccnc3c2O)no1 (stereo unspecified)	-0.2	nt	nt	88.7*	nt	-12.2
COc1ccc(S(=O)(=O)N2CC[C@@H]3[C@H]2c2cc(-c4cccc(C#N)c4)ccc2N[C@@H]3CO)cc1	nt	19.7	-20.7	nt	3.6	nt
Cc1[nH]n(-c2nc(-c3ccc(Cl)cc3)cs2)c(=O)c1N=Nc1ccc(O)cc1	-3.2	-3.7	2.1	90.4*	40.9	16.8
CCOC(=O)COc1ccccc1/C=C\[N+](=O)[O-]	-28.7	nt	nt	96.7*	nt	80.9*
CC(C)(C)c1ccc(C(=O)NCCCN2CCN(CCCNC(=O)c3ccc(C(C)(C)C)cc3)CC2)cc1	-71.0*	70.1*	8.6	83.0	nt	20.8
CC(C)(C)c1nnc(N/N=C/c2cc(Br)ccc2O)n(N)c1=O	-19.6	60.6*	37.3	86.5*	nt	24.0
COc1cccc(-c2ccc3c(c2)[C@H]2[C@H](CCN2C(=O)C2CCCC2)[C@@H](CO)N3)c1	nt	nt	-11.5	nt	4.2	nt
Cc1noc(C)c1NC(=O)Nc1ccc2c(c1)C(=O)N([C@@H](C)CO)C[C@@H](C)[C@@H](CN(C)S(=O)(=O)c1cn(C)cn1)O2	nt	nt	15.2	nt	0.2	nt
CCN1/C(=C/c2ccc3ccccc3[n+]2CC)C=Cc2ccccc21	-7.0	nt	nt	91.1*	nt	-41.5
CCOC(=O)c1cn2nc(Oc3ccc(C)cc3)ccc2n1	-3.5	-32.4	-19.6	-16.2	-14.7	-1.0
COCC1CCN(C(=O)c2cc(COc3ccc4ncccc4c3)on2)CC1	-2.2	1.5	16.8	85.6*	-1.9	-1.1

Compound activity from PubChem BioAssay.
